FEN1 inhibitor – human FEN1 inhibition; P39748; Recombinant FEN1 flap cleavage, fluorescence, 15 min; Potency, µM (doses to about 114 µM), most hits filed as inhibitors; 0.35% of 390,000 active; also: nearly all actives have a fitted effect of over 65% in size
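Read-out was taken twice, immediately and after 15 min, following addition of 50 nM substrate to 10 nM FEN1 that had sat with test compound for 15 min at room temperature. Curves came from a four-parameter Hill model.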
GCN5L2 inh – inhibitors of human GCN5L2 histone acetyltransferase | 0.21% of 390,000 active | GCN5L2 HAT assay, ThioGlo1 CoA-SH fluorescence | AID 504327 | Potency, µM (doses to about 58.9 µM), actives largely listed as inhibitors | Q92830
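Fluorescence readout, Ex340nm/Em540nm: ThioGlo1 (50uM final) reacts with free CoA thiol released as 20nM GCN5L2 acetylates H3(1-25) peptide (75uM) using acetyl-CoA (70uM). Compound and enzyme sat 15 min beforehand; 20 min room-temperature reaction.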
APE1 inh – blocks human APE1 abasic DNA cleavage | P27695 | recombinant APE1, TAMRA/BHQ-2 abasic DNA cleavage fluorescence | Potency, µM (titrated, usually from 65.8 µM), usual class: inhibitors | 0.35% of 350,000 active; also: nearly all actives have a fitted effect of over 55% in size
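Incision of a quenched TAMRA/BHQ-2 THF abasic-site duplex (50 nM) by 0.75 nM APE1, after 15 min compound preincubation, measured as fluorescence increase over three 60 s reads. Values normalized to buffer, DMSO and NSC13755 control wells.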
PI5P4Ka inh – inhibitors of human PI5P4K alpha | PI5P4Kalpha enzyme, ADP-Glo luminescence, 60 min; stronger effect = lower value | max response, % | 1.2% of 330,000 active; active = max response of -50% or lower; inconclusive = between -30% and -50%; inactive = -30% or higher; also: value at the top dose of about 77 µM
Target sequence (P48426 whole entry, looked up): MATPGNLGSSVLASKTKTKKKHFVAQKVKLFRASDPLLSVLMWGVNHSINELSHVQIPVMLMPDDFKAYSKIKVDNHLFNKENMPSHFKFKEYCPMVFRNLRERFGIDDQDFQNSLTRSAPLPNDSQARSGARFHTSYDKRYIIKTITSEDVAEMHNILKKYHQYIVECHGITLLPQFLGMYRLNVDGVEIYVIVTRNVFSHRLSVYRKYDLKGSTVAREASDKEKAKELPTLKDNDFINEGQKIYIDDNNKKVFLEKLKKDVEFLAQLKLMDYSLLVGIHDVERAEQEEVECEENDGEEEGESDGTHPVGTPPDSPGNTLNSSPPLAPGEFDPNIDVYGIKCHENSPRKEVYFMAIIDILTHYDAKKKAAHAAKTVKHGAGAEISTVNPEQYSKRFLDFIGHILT
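Luminescence from ADP-Glo served as readout of PI5P4Kalpha activity in a qHTS format. Reaction: enzyme, substrate, compound, ATP at 5 microM final, 60 min at RT.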
BLM inh – blocks DNA unwinding by human BLM helicase; 0.2% of 350,000 active; Potency, µM (highest dose often 56.1 µM), usual class: inhibitors; AID 2528; recombinant BLM DNA unwinding, fluorescence dequenching; also: nearly all actives have a fitted effect of over 35% in size
RECQ1 helicase – blocks DNA unwinding by human RECQ1 | RECQ1 DNA unwinding, red fluorescence kinetic read | Potency, µM (titrated, usually from 57.3 µM), usual class: inhibitors | 0.54% of 240,000 active | AID 2549; also: nearly all actives have a fitted effect of over 30% in size
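50 nM RECQ1T1 preincubated 15 min with compound in Tris pH 8.0 buffer with MgCl2, DTT, Tween-20 and 2.5 ug/ml poly(dI-dC); started with 200 nM TAMRA/BHQ-2 forked duplex and 2 mM ATP. Unwinding read as fluorescence (525/598 nm), two reads 2 h apart.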
A number is an active result; n = inactive; u = inconclusive; x = not tested or not shown. Most compounds without a hit are left out; they make up all but 1.5% or so of the library. Unless noted, calls follow the shape of the dose curve; as a rule, active = well fitted curve in the direction sought with a large enough effect; inconclusive = small, poorly fitted or top-dose-only effect, or another doubt; inactive = no such curve, though single readings can be large; an effect the other way counts as inactive or inconclusive.

SMILES | FEN1 inhibitor | GCN5L2 inh | APE1 inh | PI5P4Ka inh | BLM inh | RECQ1 helicase
CCOc1cc(OP(=S)(OC)OC)nc(CC)n1 | x | n | n | x | n | n
C=CCN1C(=O)NC(=O)/C(=C/c2cc3c4c(c2)CCCN4CCC3)C1=O | n | n | u | u | u | 31.6µM
O=C1NC(=O)N(Cc2ccco2)C(=O)/C1=C\c1cccn1CCOc1ccc(Cl)cc1 | n | n | n | -53.9 | n | u
Brc1cccc(-c2ccccc2)c1 | x | x | n | x | x | n
CN(C)c1ccc(/C=C2/C(=O)NC(=O)N(Cc3ccco3)C2=O)cc1 | n | n | 28.2µM | -58.0 | n | u
CC(C)CCCC(C)C1CCC2C3CC(O)[C@@]4(O)CC(O)CC[C@@]4(C)C3CC[C@@]12C (some centres not stated) | x | u | n | x | n | n
COc1ccc(CN2C(=O)NC(=O)/C(=C\c3cc(OC)c(OC)c(OC)c3)C2=O)cc1 | n | n | n | u | n | n
CC(=O)NC1CCSC1=O (configuration not stated) | x | x | n | x | x | x
CCN(CC)c1ccc(/C=C2/C(=O)NC(=O)N(Cc3ccco3)C2=O)cc1 | u | n | u | -72.7 | n | 31.6µM
Cc1cn([C@H]2C[C@H](O)[C@@H](CO)O2)c(=O)[nH]c1=O | x | n | u | x | n | n
N#CC(C#N)=Cc1ccc(N2CCOCC2)cc1 | n | n | n | n | n | n
COc1ccc(N2C(=O)NC(=O)/C(=C/c3ccc(N4CCOCC4)cc3)C2=O)cc1 | x | n | n | x | n | n
CN(C)C(=O)Cl | x | x | n | x | x | n
[O-][Br+2]([O-])O | x | x | n | x | x | n
COc1cc2c(cc1O)C[C@H]1NCCc3cc4c(c-2c31)OCO4 | 10µM | n | u | n | n | n
CC(=O)OCC1=C(C(=O)O)N2C(=O)[C@@H](NC(=O)CCC[C@@H](N)C(=O)O)[C@H]2SC1 | n | n | x | x | x | x
COc1cc(/C=C2/C(=O)NC(=O)N(c3ccccc3)C2=O)ccc1O | n | n | n | -58.9 | n | n
COc1ccc(N2CC(C(=O)NCc3ccco3)CC2=O)cc1 (configuration not stated) | n | n | u | n | n | n
C=CCN1C(=O)NC(=O)/C(=C/c2cnc(SC)nc2)C1=O | n | n | n | -57.2 | n | n
CC[C@@]1(O)C(=O)OCc2c1cc1n(c2=O)Cc2cc3c(NC(=O)CN)cccc3nc2-1 | n | n | n | n | n | n
COc1ccc(/C=C2/C(=O)NC(=O)N(c3ccccc3)C2=O)cc1CN1C(=O)c2ccccc2C1=O | u | n | n | -53.3 | n | n
CCCC(Cn1cncn1)c1ccc(Cl)cc1Cl (configuration not stated) | x | n | n | x | n | n
CCc1ccc(N2C(=O)NC(=O)/C(=C/c3cccn3CCOc3ccc(C(C)CC)cc3)C2=O)cc1 (configuration not stated) | n | n | n | -52.7 | n | n
Nc1ncnc2c1ncn2[C@@H]1O[C@H](COP(=O)(O)OP(=O)(O)OP(=O)(O)O)[C@H]2OC3(O[C@H]21)C([N+](=O)[O-])=CC(=[N+]([O-])[O-])C=C3[N+](=O)[O-] (some centres not stated) | x | n | n | x | n | n
Cc1ccc(N2C(=O)NC(=O)/C(=C/c3cnc(-c4ccccc4)nc3)C2=O)cc1C | n | n | n | -51.7 | n | n
SMILES | FEN1 inhibitor | GCN5L2 inh | APE1 inh | PI5P4Ka inh | BLM inh | RECQ1 helicase
COc1ccc(/C=C2/C(=O)NC(=S)N(C3CC3)C2=O)cc1CN1C(=O)c2ccccc2C1=O | n | n | n | -88.3 | n | n
CCOC(=O)c1c(-n2c(C)cc(C=C3C(=O)NC(=S)NC3=O)c2C)sc2c1CCCC2 | u | n | n | -63.3 | u | u
CC(CCC(=O)O)C1CCC2C3CC[C@H]4CC(O)CC[C@@]4(C)C3CC[C@@]12C (some centres not stated) | x | u | u | x | n | n
CCOc1cc(/C=C2/C(=O)NC(=O)N(c3ccc(CC)cc3)C2=O)ccc1OC(=O)c1cccs1 | n | n | n | -69.9 | n | n
CC(C)(COCC1CO1)COCC1CO1 (configuration not stated) | x | x | n | x | x | n
O=c1cc(-c2ccc(O)cc2)oc2c([C@H]3O[C@@H](CO)[C@@H](O)[C@@H](O)[C@@H]3O)c(O)cc(O)c12 | x | n | u | x | n | n
ClCCN(CCCl)c1ccc(/C=C/c2ccnc3ccccc23)cc1 | n | x | x | x | x | x
